SARS PLP yeast: qHTS of Yeast-based Assay for SARS-CoV PLP; S. cerevisiae expressing SARS-CoV PLpro, growth rescue; Potency, µM (series often up to 32.9 µM), inactives show top-dose activity, positive = growth rescue, usual class: activators; actives 0.19% (n = 330,000); AID 485353, 2010; calls by dose curve; also: potency is read from the fitted curve at half-maximal effect; 0% is about no effect; nearly all actives have a fitted effect of over 55% in size
HCMV inh: qHTS Assay for inhibitors of the human cytomegalovirus (HCMV). HFF cells, HCMV-luciferase reporter, 72 h; stronger effect = lower value. AID 1259415, 2018. actives 4.5% (n = 410,000). activity change, negative = inhibition, % at 57.5 µM; in the data active = activity change below about -60%; inconclusive = no clear call, values can overlap the other calls; inactive = above about -39%; also: % is scaled to controls: 0 for no effect and ±100 for the full control effect
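Two compound doses tested in HFFs infected with HCMV-luciferase, MOI 1 PFU/cell, 72 h at 37C. Lysate luminescence read with OneGlo; data normalized against buffer-only and 10uM Salinomycin inhibitor controls.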
FMDV antiviral: High Throughput Screening for Foot and Mouth Disease Virus Antivirals; actives 1.2% (n = 410,000); FMDV antiviral cell-based qHTS; Potency, µM (top dose mostly 57.9 µM), inactives show at the highest dose activity change, negative = inhibition, actives largely listed as inhibitors; calls by dose curve; tested in HEK293T cells; also: read-out not given here; potency is read from the fitted curve at half-maximal effect; % is scaled to controls: 0 for no effect and ±100 for the full control effect; nearly all actives have a fitted effect of over 45% in size
Marburg entry inh: qHTS for inhibitors of binding or entry into cells for Marburg Virus; Marburg virus pseudotyped entry inhibition, cell reporter; Potency, µM (titrated, usually from 37.8 µM), for the others: at the top dose activity change, negative = inhibition, most hits filed as inhibitors; actives 1.8% (n = 300,000); AID 540276, 2011; calls by dose curve; tested in HEK293 cells; also: potency is read from the fitted curve at half-maximal effect; % is scaled to controls: 0 for no effect and ±100 for the full control effect
HCV inh: qHTS Assay for Inhibitors of Hepatitis C Virus (HCV); Huh7.5.1 HCVcc-Cre infection, luciferase reporter, 44 h; Potency, µM (doses to about 41.8 µM), without a hit: at the highest dose activity change, negative = inhibition, actives largely listed as inhibitors; actives 3.4% (n = 340,000); AID 651820, 2012; active = well fitted inhibition curve with a large enough effect; inconclusive = small, poorly fitted or top-dose-only effect, or another doubt; inactive = no such curve, though single readings can be large or run the other way; also: potency is read from the fitted curve at half-maximal effect; % is scaled to controls: 0 for no effect and ±100 for the full control effect
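Seed cells (1,000/well) for 4 h; treat with compound and infect with HCVcc-Cre, moi about 0.5. Incubate 44 h, then detect luciferase activity.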
LASV entry inh: qHTS for Inhibitors of binding or entry into cells for Lassa Virus. actives 1.2% (n = 300,000). Potency, µM (top dose mostly 37.9 µM), without a hit: top-dose activity change, negative = inhibition, most hits filed as inhibitors. Lassa virus pseudotype entry inhibition, cell reporter; calls by dose curve; tested in HEK293 cells; also: potency is read from the fitted curve at half-maximal effect; % is scaled to controls: 0 for no effect and ±100 for the full control effect; nearly all actives have a fitted effect of over 50% in size
Numbers without * were called inactive; ? = inconclusive; · = no result shown; [ ] = dose if it differs, or a comment. The list is not random: actives were taken first. Their share in the collection is about 8%.

SMILES	SARS PLP yeast	HCMV inh	FMDV antiviral	Marburg entry inh	HCV inh	LASV entry inh
COc1cccc(CNC(=O)c2cc3c(C)nc4ccccc4c3o2)c1	5%	?	22µM*	·	6.3µM*	·
CCCCN1CNC(=S)N(CCc2ccccc2)C1	28%	11	23%	?	-11%	?
Cc1cc(NC(=O)c2cccc(Oc3ccccc3)c2)n[nH]1	-2%	-71*	32%	·	-23%	·
COc1cc(N=c2ssnc2Cl)c(OC)cc1Cl	-2%	-3	?	16µM*	?	?
COc1ccc(Nc2sc(C(=O)c3ccccc3)c(N)c2C(=O)Nc2cc(C)ccc2C)c(OC)c1	·	-74*	-9%	·	·	-10%[46.1 µM]
COC(=O)[C@@H](CC(C)C)N(Cc1ccccc1)S(=O)(=O)N(Cc1ccccc1)[C@@H](CC(C)C)C(=O)OC	1%	?	?	·	26%	·
CNc1ccc2oc(C[C@H]3O[C@]4(CC[C@H]3C)O[C@H]([C@H](C)C(=O)c3ccc[nH]3)[C@H](C)C[C@H]4C)nc2c1C(=O)O	·	·	-12%	0.71µM*	·	·
O=c1c2ccccc2nc(/C=C/c2cccc(Br)c2)n1CCCO	-5%	-92*	-27%	?	?	?
Cc1cccc(C(=O)NCc2nc(-c3cccc(NC(=O)c4ccoc4C)c3)oc2C)n1	·	·	-19%	·	·	·
CCCCOc1ccc(C2=CSC3=NCCN23)cc1[N+](=O)[O-]	-1%	101	-18%	22µM*	?	-27%
O=C1/C(=C\c2ccccc2)CCC/C1=C/c1ccccc1	·	-40	16%	?	-8%	?
COc1ccc(NC(=O)COC(=O)c2ccc(OC)c(S(=O)(=O)N3CCCC3)c2)cc1OC	-2%	0	-16%	8%	-14%	3%
COc1ccc(-c2nn(-c3ccccc3)cc2CNC[C@H]2O[C@@H](n3cnc(C(N)=O)n3)[C@H](O)[C@@H]2O)cc1	·	-12	11%	·	30%	·
O=C(COc1ccccc1F)Nc1ccc2nc(SCC(=O)N3CCCC3)sc2c1	·	-63*	?	?	·	3%[46.1 µM]
O=C(CN1C(=O)c2ccccc2S1(=O)=O)c1ccc2c(c1)OCCO2	0%	-98*	3.5µM*	·	23%	·
Cc1ccc(S(=O)(=O)N(C)C)cc1NC(=S)NC(C)CCCC(C)C (stereo unspecified)	22%	-73*	?	?	?	?
COc1cc(CN(C)Cc2cc(=O)oc3cc(C)c(Cl)cc23)ccc1OC(F)F	-10%	-20	?	?	10µM*	?
NCCc1c(-c2ccccc2)n(-c2ccccc2)c2ccccc12	-4%	-4	-23%	13µM*	11µM*	-28%[46.1 µM]
COc1ccc(NC(=O)Nc2cccc(NC(C)=O)c2)c(OC)c1	-2%	-2	1%	-2%[46.1 µM]	-4%	-6%
CN(CC(=O)Nc1cccc(F)c1)C(=O)c1ccc(N2CCCC2)c([N+](=O)[O-])c1	-2%	-61*	-9%	-30%[46.1 µM]	?	-7%
O=C(NCc1ccccc1CN1CCCC1)c1ccc(Cl)c(N2CCCC2=O)c1	-4%	-34	6%	·	18µM*	·
O=C(Sc1cccc2cccnc12)c1ccc(F)cc1	-1%	-100*	·	·	·	·
CCCNc1nc(N2CCCC2)nc(N2CCCC2)n1	-3%	81	?	?	11µM*	?
OC1CCC(Br)CC1C1NC2=C(CCCC2)S1 (stereo unspecified)	·	·	·	11%	·	·
NC(=O)C1CCN(C(=O)C(=O)c2cn(CC(=O)N3CCCCCC3)c3ccccc23)CC1	10%	11	-5%	4%[46.1 µM]	9%	8%[46.1 µM]
SMILES	SARS PLP yeast	HCMV inh	FMDV antiviral	Marburg entry inh	HCV inh	LASV entry inh
CCCCCCCCNc1ncnc2[nH]ncc12	·	-76*	-27%	?	11µM*	-5%[46.1 µM]
CC(=O)Nc1ccc(S(=O)(=O)N(C)CC(=O)NNc2c(F)c(F)cc(F)c2F)cc1	-1%	-23	0%	·	5%	·
O=c1c2ccccc2nc(/C=C/c2ccc([N+](=O)[O-])o2)n1CCCO	-26%	-108*	?	2µM*	2.2µM*	4.5µM*
O=C1[C@@H]2Cc3c([nH]c4ccccc34)C(c3cccc(Br)c3)N2C(=O)CN1C1CCN(Cc2ccccc2)CC1 (stereo partly specified)	2%	4	-23%	?	?	?
COc1cc(/C=C2\CC/C(=C\c3cc(OC)c(OC)c(OC)c3)C2=O)cc(OC)c1OC	3%	-6	?	?	13µM*	-22%
COc1cc(C#Cc2c(-c3cncn3C)n(C)c3ccc(-c4ccc(CN5CCOCC5)cc4)cc23)cc(OC)c1	7%	-10	-25%	·	11µM*	·
COc1ccc(CN(C(=O)CSc2nnc(-c3c[nH]c4ccccc34)o2)c2ccc(F)cc2)cc1OC	10%	-70*	?	?	5µM*	7.1µM*
Cc1cc(C=O)c(C)n1-c1sc2c(c1C(=O)O)CCCC2	-21%	-4	-6%	1%	4%	1%
O=C(c1cc(-c2ccccc2)nc2ccccc12)N1CCN(C2CCS(=O)(=O)C2)CC1 (stereo unspecified)	4%	51	-13%	·	12%	·
CC(Sc1n[nH]c(=O)[nH]c1=O)C(=O)OCc1ccccc1 (stereo unspecified)	·	12	-3%	-11%	15%	-5%
CC(=O)N1CCN(S(=O)(=O)c2cccc(C(=O)Nc3nc4c(s3)CCCC4)c2)CC1	0%	18	-17%	?	?	-24%
COc1cc(/C=N/N=C2/NC(=O)C(Cc3ccc(F)cc3)S2)ccc1O (stereo unspecified)	0%	-19	3%	?	2%	?
Cc1ccc(C)c(NC(=O)c2ccccc2NS(=O)(=O)c2cc([N+](=O)[O-])ccc2C)c1	-12%	-87*	?	4.1µM*	8.9µM*	?
CC(C)(C)OC(=O)N1CCC(C(=O)Nc2cccc(C(=O)N3CCCCC3)c2)CC1	·	12	?	·	-25%[8.37 µM]	?
Cc1cccc(N2CCN(C(=O)C3CCN(S(=O)(=O)N4CCOCC4)CC3)CC2C)c1 (stereo unspecified)	0%	-17	?	-19%	?	-13%
Oc1ccc(CNCc2ccc3c(c2)OCO3)c2cccnc12	4%	·	·	·	·	·
Cn1c(OCc2cccnc2)nc2c1c(=O)n(Cc1ccc(Cl)cc1)c(=O)n2C	·	?	?	?	11µM*	16µM*
Cc1cc(OCc2cc(C(=O)NC(C)c3c(C)nn(C)c3C)no2)cc(C)c1Cl (stereo unspecified)	-6%	?	-1%	·	11µM*	·
CN(CCO)C(=O)c1ccc(-c2nn(C)c(=O)c3ccccc23)cc1	1%	-25	-20%	?	-7%	0%
CCOCCCn1c(=N)c(C(=O)NC2CCCC2)cc2c(=O)n3cccc(C)c3nc21	·	14	-15%	11%[46.1 µM]	·	?
